Compound activity from PubChem.
Sm TGR inh = qHTS Assay for the Inhibitors of Schistosoma Mansoni Peroxiredoxins | actives 3% (n = 360,000) | purified TGR, DTNB reduction, TNB absorbance 405 nm | AID 485364, 2010 | Potency, µM (highest dose often 114 µM), for the others: at the highest dose activity change, negative = inhibition, usual class: inhibitors | Schistosoma mansoni thioredoxin glutathione reductase (TGR), Q962Y6; also: nearly all actives have a fitted effect of over 60% in size
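TGR 20 nM + NADPH 100 uM (dispensed conc.), cpd preinc 15 min RT; start with NADPH (500 uM addition) then DTNB (15 mM addition). Kinetic TNB absorbance, 405 nm filter. Four-parameter Hill fit across titration.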
FMDV antiviral = High Throughput Screening for Foot and Mouth Disease Virus Antivirals | FMDV antiviral cell-based qHTS | Potency, µM (series often up to 57.9 µM), inactives show top-dose activity change, negative = inhibition, most hits filed as inhibitors | actives 1.2% (n = 410,000); calls by dose curve; tested in HEK293T cells; also: read-out not given here; nearly all actives have a fitted effect of over 45% in size
HCV inhibitor = qHTS Assay for Inhibitors of Hepatitis C Virus (HCV); Huh7.5.1 HCVcc-Cre infection, luciferase reporter, 44 h; Potency, µM (titrated, usually from 41.8 µM), for inactives: top-dose activity change, negative = inhibition, hits mostly inhibitors; actives 3.4% (n = 340,000)
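Infectious HCV cell culture screen: compound-treated cells (1,000/well, pre-plated 4 h) are infected with HCVcc-Cre at roughly 0.5 moi and grown 44 h. Infection is quantified by luciferase signal after 15 min substrate incubation at room temperature.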
RE007 growth inh = qHTS Assay for Inhibitors of the HIV-1 protein Vpr; actives 0.21% (n = 360,000); Potency, µM (highest dose often 92.2 µM), for the others: at the top dose activity change, negative = less growth, usual class: inhibitors; S. pombe RE007 Vpr strain, BacTiter-Glo ATP luminescence, 24 h; active = well fitted falling curve with a large enough effect; inconclusive = small, poorly fitted or top-dose-only effect; inactive = no such curve, though single readings can be large or run the other way; also: nearly all actives have a fitted effect of over 50% in size
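Fission yeast strain RE007, carrying one chromosomally integrated HIV-1 vpr copy, was seeded at OD 0.01 in PMG+AL medium with 23 nL pinned compound. After 24 h at 30 °C and 99% humidity, viability was read by BacTiter-Glo luminescence.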
LASV entry inh = qHTS for Inhibitors of binding or entry into cells for Lassa Virus; Potency, µM (series often up to 37.9 µM), for the others: top-dose activity change, negative = inhibition, most hits filed as inhibitors; Lassa virus pseudotype entry inhibition, cell reporter; AID 540256, 2011; actives 1.2% (n = 300,000); calls by dose curve; tested in HEK293 cells; also: nearly all actives have a fitted effect of over 50% in size
MARV entry inh = qHTS for inhibitors of binding or entry into cells for Marburg Virus; Marburg virus pseudotyped entry inhibition, cell reporter; Potency, µM (doses to about 37.8 µM), for inactives: at the highest dose activity change, negative = inhibition, hits mostly inhibitors; actives 1.8% (n = 300,000); AID 540276, 2011; calls by dose curve; tested in HEK293 cells
An asterisk follows results filed as active; [ ] = another dose, or the depositor's remark. Shown are actives, neighbours in structure and some others; about 7.2% of the full set was active somewhere. Unless noted, calls follow the shape of the dose curve; as a rule, active = well fitted curve in the direction sought with a large enough effect; inconclusive = small, poorly fitted or top-dose-only effect, or another doubt; inactive = no such curve, though single readings can be large; an effect the other way counts as inactive or inconclusive. % is scaled to controls: 0 for no effect and ±100 for the full control effect; potency is read from the fitted curve at half-maximal effect.

Results for Cc1ccc(C(=O)N/C(=C\c2ccc(-c3cccc([N+](=O)[O-])c3)o2)C(=O)NCCCN2CCOCC2)cc1 ?
Sm TGR inh: 12%; FMDV antiviral: -22%; HCV inhibitor: 10µM*; RE007 growth inh: -9%

Results for CN(C)c1ccc(/C=N/Nc2cccc(C(=O)O)c2)cc1 ?
Sm TGR inh: -34%; FMDV antiviral: 4µM*; HCV inhibitor: -3%; RE007 growth inh: 20%

What do the screens show for `CCN1CCN(Cc2c(O)ccc3c(C)c(-c4ccccc4)c(=O)oc23)CC1`?
Sm TGR inh: 1%; FMDV antiviral: 0%; LASV entry inh: -15%[46.1 µM]

Results for COc1ccc(-n2c(=O)c3c4c(sc3n(CC(=O)NCc3ccco3)c2=O)CCC4)c(OC)c1 ?
Sm TGR inh: inconclusive; FMDV antiviral: 3%; HCV inhibitor: 13µM*; RE007 growth inh: 0%; LASV entry inh: -3%; MARV entry inh: -8%

Results for CCCCCC(=O)N1C[C@H](O)[C@@H](n2cc(C3CC3)nn2)C[C@@H]1c1ccc(OC)cc1 ?
FMDV antiviral: -22%; RE007 growth inh: 2%

Results for Cc1nc(-c2ccc(F)cc2)sc1CCNC(=O)C(=O)Nc1ccc2c(c1)OCO2 ?
Sm TGR inh: 1%; FMDV antiviral: -18%; LASV entry inh: 4%[46.1 µM]

What do the screens show for `O=C(NCCc1ccccn1)C1CC12CCN(C(=O)c1cccc(C(F)(F)F)c1)CC2` (stereo unspecified)?
FMDV antiviral: -4%

Results for Cc1cc(C)nc(-n2nc(C)cc2Nc2ccccc2)n1 ?
Sm TGR inh: -6%; FMDV antiviral: inconclusive; HCV inhibitor: 10µM*; RE007 growth inh: -18%; LASV entry inh: -27%; MARV entry inh: inconclusive

How did Cc1ccc(CNC(=O)c2cc(S(=O)(=O)N3CCCC(C)C3)cn2C)cc1 (stereo unspecified) do in these assays?
Sm TGR inh: 4%; FMDV antiviral: 1%; LASV entry inh: 0%[46.1 µM]

What do the screens show for `COc1ncc2nc(-c3ccccc3)c(=O)n(-c3ccccc3)c2n1`?
FMDV antiviral: -18%

Results for COC(=O)CC1C(=O)NC2CCCCC2N1C(=O)CCl (stereo unspecified) ?
Sm TGR inh: 6.3µM*; FMDV antiviral: inconclusive; HCV inhibitor: inconclusive; RE007 growth inh: -2%; LASV entry inh: inconclusive; MARV entry inh: inconclusive

What do the screens show for `CCC(=O)Nc1cccc(-n2nnnc2SCC(=O)c2ccc(C)c(C)c2)c1`?
Sm TGR inh: inconclusive; FMDV antiviral: inconclusive; HCV inhibitor: 11µM*; RE007 growth inh: 2%; LASV entry inh: inconclusive; MARV entry inh: inconclusive

Results for CCSc1nnc(NC(=O)c2cccc(OCc3c(C)noc3C)c2)s1 ?
Sm TGR inh: -1%; FMDV antiviral: -16%; HCV inhibitor: -22%; RE007 growth inh: -9%; LASV entry inh: inconclusive; MARV entry inh: inconclusive

How did CC(=O)c1ccc(Nc2nc(C(C)N)cs2)cc1 (stereo unspecified) do in these assays?
FMDV antiviral: 3%; RE007 growth inh: 1%[18.4 µM]

How did CC(C)c1ccc(NC(=O)CN2C(=O)COc3ccc(S(=O)(=O)Nc4ccccc4)cc32)cc1 do in these assays?
Sm TGR inh: 4%; FMDV antiviral: 13%; LASV entry inh: -6%[46.1 µM]

Results for Cc1nc(N2CCCC2)c2c(C(=O)Nc3ccc(Br)cc3F)c(C)oc2n1 ?
Sm TGR inh: 9%; FMDV antiviral: -18%; LASV entry inh: -1%[46.1 µM]

How did C#Cc1cccc(Nc2nc(NCCOC)nc3ccsc23)c1 do in these assays?
FMDV antiviral: inconclusive; RE007 growth inh: -23%

Results for Cc1cccc(C)c1NC(=S)NCCc1ccc(O)c(O)c1 ?
Sm TGR inh: 7.9µM*; FMDV antiviral: 33%; HCV inhibitor: inconclusive; RE007 growth inh: -2%; LASV entry inh: 1%; MARV entry inh: -7%

Results for CCOC(=O)C1CCN(C(=O)Nc2ccc3nc(-c4ccco4)c(-c4ccco4)nc3c2)CC1 ?
Sm TGR inh: 0.71µM*; FMDV antiviral: inconclusive; HCV inhibitor: inconclusive; RE007 growth inh: -22%; LASV entry inh: -3%; MARV entry inh: inconclusive

How did COC(=O)c1cc(CNC(=O)c2ccc(S(=O)(=O)N(C)c3ccccc3)cc2)ccc1OC do in these assays?
Sm TGR inh: 3%; FMDV antiviral: inconclusive; HCV inhibitor: 4µM*; RE007 growth inh: 3%; LASV entry inh: -16%; MARV entry inh: -8%

What do the screens show for `Cc1ccc2c(c1)c1c(n2CC(O)CNC(C)(C)C)CCCC1` (stereo unspecified)?
Sm TGR inh: -10%; FMDV antiviral: inconclusive; HCV inhibitor: inconclusive; RE007 growth inh: 1%

Results for Cc1c(NC(=O)c2cccc3c(Cl)cccc23)cccc1-c1nc2ccccc2o1 ?
Sm TGR inh: 7%; FMDV antiviral: -13%; LASV entry inh: inconclusive; MARV entry inh: 9%[46.1 µM]

What do the screens show for `COc1cc(OC)c(OC)cc1CNC(=O)c1cccc(S(=O)(=O)N2CCc3ccccc3C2)c1`?
Sm TGR inh: 4%; FMDV antiviral: 11µM*; HCV inhibitor: 1.8µM*; RE007 growth inh: -11%; LASV entry inh: inconclusive; MARV entry inh: inconclusive

Results for CCOc1ccc(N(C)S(=O)(=O)c2cc(-c3cc(C)no3)ccc2C)cc1 ?
Sm TGR inh: 8%; FMDV antiviral: 20µM*; HCV inhibitor: inconclusive; RE007 growth inh: 7%

What do the screens show for `CN1CCCN(C(=O)[C@@H]2C[C@@H](Sc3nc4ccccc4[nH]3)CN2Cc2ccc(OC(F)(F)F)cc2)CC1`?
FMDV antiviral: -13%

Results for Cc1cc(C)n2nc(-c3ccsc3-n3c(C)ccc3C)cc2n1 ?
Sm TGR inh: 3.5µM*; FMDV antiviral: -3%; HCV inhibitor: inconclusive; RE007 growth inh: -14%; LASV entry inh: 1%; MARV entry inh: inconclusive

Results for CN(C)c1nc(Nc2ccccc2)nc(Oc2ccc(=O)[nH]n2)n1 ?
Sm TGR inh: 2%; FMDV antiviral: 15%; HCV inhibitor: -9%; RE007 growth inh: 14%; LASV entry inh: -1%; MARV entry inh: -7%

Results for Cc1ccc(-c2[nH]ncc2/C=N/n2c(COc3ccccc3)nc3ccccc3c2=O)cc1 ?
Sm TGR inh: -1%; FMDV antiviral: -23%; HCV inhibitor: 11µM*; RE007 growth inh: -1%; LASV entry inh: inconclusive; MARV entry inh: inconclusive

Results for O=C(COc1ccccc1[N+](=O)[O-])N(Cc1ccco1)c1ccccn1 ?
Sm TGR inh: -3%; FMDV antiviral: 28%; LASV entry inh: inconclusive; MARV entry inh: 34%[46.1 µM]
